Seven compounds from PubChem BioAssay (Tox21) can be followed below.

Assay [1] in a line: qHTS assay to identify small molecule antagonists of the estrogen receptor alpha (ER-alpha) signaling pathway using the BG1 cell line in the presence of 0.1 nM 17-beta-estradiol - cell viability counter screen (AID 1259241). Note: nearly all actives have a fitted effect of over 40% in size. Note: potency is the fitted concentration of half-maximal effect. The gist of the method: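 VM7Luc4E2 cells (endogenous full-length ER-alpha, 4xERE-luciferase), cultured 5 days in charcoal-stripped serum, exposed to compounds with 0.1 nM 17beta-estradiol (final) for 22 hr at 37C. Viability read in same wells as live-cell protease fluorescence after 30 min.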

Assay [2] is described as follows: qHTS assay to identify small molecule antagonists of the androgen receptor (AR) signaling pathway using the MDA cell line in the presence of 0.5 nM R1881 - cell viability counter screen (AID 1259242). Note: nearly all actives have a fitted effect of over 45% in size. Note: potency is the fitted concentration of half-maximal effect. The essentials: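 Viability of MDA-kb2 cells was multiplexed with the luciferase AR readout; after 16 hr with compounds and R1881 at 0.5 nM final, CellTiter-Fluor fluorescence was recorded.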

Assay [3] can be described thus: qHTS assay to identify small molecule phospholipidosis (PLD) inducers (AID 1259344; active = well fitted curve in the direction sought with a large enough effect; an effect the other way counts as inactive or inconclusive). The essentials: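 HepG2 cells grown on collagen I take up LipidTOX Red while exposed to compound for 24 h; after fixation they are imaged at 20x and pit metrics are extracted.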
Assay [4] is described as follows: qHTS assay to identify small molecule HDAC inhibitors (AID 1259364).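 Note: wild-type HCT-116 cells with endogenous class I/II HDAC activity; top concentration of the series differs between compounds; nearly all actives have a fitted effect of over 45% in size.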 The essentials: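 Read-out: luminescence of HDAC-Glo I/II reagent, 30 min RT, reflecting class I/II deacetylase activity in whole HCT-116 cells pre-exposed 2 h to DMSO-dissolved compounds.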
Assay [5] is described as follows: qHTS assay to identify small molecule HDAC inhibitors - cell viability counter screen (AID 1259365). Note: series mostly up to about 92 µM; nearly all actives have a fitted effect of over 50% in size. The gist of the method:
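Wild-type HCT-116 cells, 1,500/well, cultured overnight, then compound-treated 2 h at 37 C. Viability measured as ATP luminescence with CellTiter-Glo after 30 min at room temperature.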

Assay [6] is described as follows: qHTS assay to identify small molecule agonists of the sonic hedgehog signaling (Shh) pathway - cell viability counter screen (AID 1259366). Note: nearly all actives have a fitted effect of over 50% in size. Note: potency is the fitted concentration of half-maximal effect. The essentials: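 NIH/3T3-derived Gli1-Luc reporter cells, 2,000 per well, received compound after 4 h and were treated about 23 h at 37C. Viability measured in the same wells by CellTiter-Fluor fluorescence after 1 h.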
A short description of assay [7]: qHTS assay to identify small molecule antagonists of the sonic hedgehog signaling (Shh) pathway - cell viability counter screen (AID 1259367). Note: nearly all actives have a fitted effect of over 55% in size. Note: potency is the fitted concentration of half-maximal effect. The essentials: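 After a 4 hr settling period, 3T3 Gli1-Luc cells were treated with DMSO-dissolved chemicals and conditioned medium, kept 24 hr at 37C in 5% CO2, and assayed for viability by CellTiter-Fluor fluorescence following 1 hr reagent incubation.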

Assay [8] can be described thus: qHTS assay to identify small molecule agonists of the sonic hedgehog signaling (Shh) pathway (AID 1259368; calls by dose curve;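 note: NIH/3T3-derived 3T3Gli1-Luc cells carrying a stable Gli1-driven firefly luciferase reporter; series mostly up to about 92 µM; nearly all actives have a fitted effect of over 15% in size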). The gist of the method:
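A Gli1 transcriptional response element controlled firefly luciferase in 3T3Gli1-Luc cells. Compounds and a positive control were added 4 hr after plating, and cells were incubated a further 24 hr at 37 C before luminescence detection.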

Assay [9] in a line: qHTS assay to identify small molecule antagonists of the sonic hedgehog signaling (Shh) pathway (AID 1259369; calls by dose curve; note: nearly all actives have a fitted effect of over 45% in size; note: potency is the fitted concentration of half-maximal effect). The essentials: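 For antagonist detection, the reporter line received test compounds together with conditioned medium, incubated 24hr at 37 C, 5% CO2, then luminescence was recorded following 30min room-temperature luciferase reagent incubation.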
Assay [10] can be described thus: qHTS assay to identify small molecule agonists of the estrogen receptor beta (ER-beta) signaling pathway - cell viability counter screen (AID 1259380). Note: nearly all actives have a fitted effect of over 30% in size. Note: potency is the fitted concentration of half-maximal effect. The essentials: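 CellTiter-Glo read, 30 min RT, same wells as bla assay; cells ER-beta-UAS-bla HEK293T; 16 hr compound, 37C; medium 2% charcoal-stripped FBS.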
The nature of assay [11]: qHTS assay to identify small molecule antagonists of the estrogen receptor beta (ER-beta) signaling pathway - cell viability counter screen (AID 1259382). Note: nearly all actives have a fitted effect of over 55% in size. Note: potency is the fitted concentration of half-maximal effect. The gist of the method:
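In this multiplexed counter screen, cells were seeded at 2,000 per well in medium with 2% charcoal-stripped FBS and incubated 6 hr before compound and 1nM final E2 were added. Sixteen hours later, ATP-based luminescence reported viability.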

Assay [12] can be described thus: qHTS assay to identify small molecule agonists or antagonists of the thyroid stimulating hormone receptor (TSHR) signaling pathway - wild type cell line counter screen (AID 1259384; calls by dose curve). The essentials:
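Wild-type HEK293 cells were plated 18 h at 37 C/5% CO2, pin-dosed with compound plus Ro20-1724 medium, held 30 min at room temperature, then given cAMP-d2 and anti-cAMP-cryptate; fluorescence was read after 1 h. Fifteen concentrations, triplicate.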

Assay [13] addresses Thyrotropin receptor (Homo sapiens) (UniProt P16473). Briefly: qHTS assay to identify small molecule antagonists of the thyroid stimulating hormone receptor (TSHR) signaling pathway (AID 1259385; calls by dose curve; note: nearly all actives have a fitted effect of over 20% in size; note: potency is the fitted concentration of half-maximal effect). The gist of the method:
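TSHR-HEK293 cells were plated and held 18 h at 37C/5% CO2, then given compound plus Ro20-1724 and stimulated with TSH at 1.5 ng/mL final. After 30 min at room temperature, cAMP was detected with cAMP-d2/anti-cAMP-cryptate (1 h) by fluorescence.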

Assay [14] has as its target Estrogen receptor (Homo sapiens) (UniProt P03372). Briefly: qHTS assay to identify small molecule antagonists of the estrogen receptor alpha (ER-alpha) signaling pathway using the BG1 cell line in the presence of 0.1 nM 17-beta-estradiol (AID 1259244). Note: nearly all actives have a fitted effect of over 50% in size. Note: potency is the fitted concentration of half-maximal effect. The gist of the method: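 Estradiol at 0.1 nM (final) stimulates the endogenous ER-alpha of VM7Luc4E2 cells carrying an ERE-driven luciferase; compounds are co-incubated 22 h at 37C and luciferase output quantified by luminescence.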

Assay [15] addresses Estrogen receptor beta (Homo sapiens) (UniProt Q92731). Briefly: qHTS assay to identify small molecule agonists of the estrogen receptor beta (ER-beta) signaling pathway (AID 1259377; active = well fitted activation curve with a large enough effect in the signal ratio in the repeat runs, not every such curve was filed as active; the % refers to the signal ratio; note: potency is the fitted concentration of half-maximal effect). The essentials: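 ER-beta-UAS-bla HEK293T cells in medium with 2% charcoal-stripped FBS were exposed to compounds for 16 h at 37C. Beta-lactamase reporter activity was read as fluorescence after 2 h with LiveBLAzer B/G FRET substrate at room temperature.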

The target is the same in assay [16]. Briefly: qHTS assay to identify small molecule antagonists of the estrogen receptor beta (ER-beta) signaling pathway (AID 1259378; active = well fitted inhibition curve with a large enough effect in the signal ratio in the repeat runs, not every such curve was filed as active; the % refers to the signal ratio). The essentials:
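ER-beta-UAS-bla HEK293T (GripTite) cells in 2% charcoal-stripped FBS medium were preincubated 6 hr at 37C, dosed with compound, then stimulated with 1 nM E2 (final) for 16 hr; beta-lactamase reporter read by B/G FRET fluorescence after 2 hr substrate loading.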

The nature of assay [17]: qHTS assay to identify small molecule agonists of the androgen receptor (AR) signaling pathway in the presence of an antagonist - cell viability counter screen (AID 1259379). Note: nearly all actives have a fitted effect of over 25% in size. Note: potency is the fitted concentration of half-maximal effect. The essentials: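 Seed MDA-kb2 at 3,000 cells/well; incubate 5 hr, 37C, 0% CO2. Add nilutamide to 3.0uM final, then pin compounds at 15 concentrations. Incubate 16 hr. Add CellTiter-Fluor at 15 hr, read fluorescence after 1 hr.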

The target in assay [18] is Estrogen receptor (Homo sapiens) (UniProt P03372). In words: qHTS assay to identify small molecule agonists of the estrogen receptor alpha (ER-alpha) signaling pathway in the presence of an antagonist (AID 1259383; calls by dose curve; note: nearly all actives have a fitted effect of over 15% in size; note: potency is the fitted concentration of half-maximal effect; for activation: top concentration of the series differs between compounds). The gist of the method:
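Stably transfected VM7Luc4E2 reporter cells, kept 5 days in charcoal-stripped serum, received ICI-182,780 at 10.0nM final before compound addition. Following 22hr incubation at 37C and 5% CO2, luciferase signal was read by luminescence.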

Results filed as inconclusive are left out. The source made the active and inactive calls. Unless noted, calls come from the whole dose curve; as a rule, active = well fitted curve in the direction sought with a large enough effect in the repeat runs; inconclusive = weak or mixed curves; inactive = no such curve, though single readings can be large; an effect the other way counts as inactive or inconclusive.

Estrogen receptor (Homo sapiens), sequence (P03372 whole entry, looked up): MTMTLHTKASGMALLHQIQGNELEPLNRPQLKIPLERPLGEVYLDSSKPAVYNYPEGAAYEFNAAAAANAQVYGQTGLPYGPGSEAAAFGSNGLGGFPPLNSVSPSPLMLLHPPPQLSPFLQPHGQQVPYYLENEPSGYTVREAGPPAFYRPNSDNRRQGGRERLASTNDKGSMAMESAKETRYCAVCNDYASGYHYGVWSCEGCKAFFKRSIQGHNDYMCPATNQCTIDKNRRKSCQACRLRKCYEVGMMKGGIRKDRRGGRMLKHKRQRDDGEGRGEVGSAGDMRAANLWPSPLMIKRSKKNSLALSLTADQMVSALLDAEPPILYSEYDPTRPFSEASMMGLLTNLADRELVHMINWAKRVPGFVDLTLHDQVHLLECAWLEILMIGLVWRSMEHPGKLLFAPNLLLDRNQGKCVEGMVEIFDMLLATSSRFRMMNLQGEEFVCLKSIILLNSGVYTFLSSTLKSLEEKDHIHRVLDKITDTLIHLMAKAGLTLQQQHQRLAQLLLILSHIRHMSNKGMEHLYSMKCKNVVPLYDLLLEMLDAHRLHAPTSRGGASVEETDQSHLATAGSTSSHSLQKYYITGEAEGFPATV
Thyrotropin receptor (Homo sapiens), sequence (P16473 whole entry, looked up): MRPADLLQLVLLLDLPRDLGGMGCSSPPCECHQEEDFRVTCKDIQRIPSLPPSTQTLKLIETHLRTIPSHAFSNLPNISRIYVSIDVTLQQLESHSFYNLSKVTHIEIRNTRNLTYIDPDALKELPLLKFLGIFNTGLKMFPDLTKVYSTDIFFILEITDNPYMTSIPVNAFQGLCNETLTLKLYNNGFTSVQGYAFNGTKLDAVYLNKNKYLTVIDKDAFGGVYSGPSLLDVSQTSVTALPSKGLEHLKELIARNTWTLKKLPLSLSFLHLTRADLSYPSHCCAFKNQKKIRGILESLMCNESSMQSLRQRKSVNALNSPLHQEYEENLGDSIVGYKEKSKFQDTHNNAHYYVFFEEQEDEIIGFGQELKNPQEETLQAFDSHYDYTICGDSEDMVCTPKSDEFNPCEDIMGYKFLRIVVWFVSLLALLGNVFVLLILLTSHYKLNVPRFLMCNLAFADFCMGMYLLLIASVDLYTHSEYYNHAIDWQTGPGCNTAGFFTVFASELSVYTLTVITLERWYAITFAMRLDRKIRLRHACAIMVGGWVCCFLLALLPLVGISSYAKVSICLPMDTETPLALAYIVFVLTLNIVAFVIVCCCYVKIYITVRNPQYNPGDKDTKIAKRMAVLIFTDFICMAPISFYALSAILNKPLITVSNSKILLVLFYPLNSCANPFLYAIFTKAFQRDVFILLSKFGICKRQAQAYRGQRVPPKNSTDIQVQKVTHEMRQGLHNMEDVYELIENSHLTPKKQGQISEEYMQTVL
Estrogen receptor beta (Homo sapiens), sequence (Q92731 whole entry, looked up): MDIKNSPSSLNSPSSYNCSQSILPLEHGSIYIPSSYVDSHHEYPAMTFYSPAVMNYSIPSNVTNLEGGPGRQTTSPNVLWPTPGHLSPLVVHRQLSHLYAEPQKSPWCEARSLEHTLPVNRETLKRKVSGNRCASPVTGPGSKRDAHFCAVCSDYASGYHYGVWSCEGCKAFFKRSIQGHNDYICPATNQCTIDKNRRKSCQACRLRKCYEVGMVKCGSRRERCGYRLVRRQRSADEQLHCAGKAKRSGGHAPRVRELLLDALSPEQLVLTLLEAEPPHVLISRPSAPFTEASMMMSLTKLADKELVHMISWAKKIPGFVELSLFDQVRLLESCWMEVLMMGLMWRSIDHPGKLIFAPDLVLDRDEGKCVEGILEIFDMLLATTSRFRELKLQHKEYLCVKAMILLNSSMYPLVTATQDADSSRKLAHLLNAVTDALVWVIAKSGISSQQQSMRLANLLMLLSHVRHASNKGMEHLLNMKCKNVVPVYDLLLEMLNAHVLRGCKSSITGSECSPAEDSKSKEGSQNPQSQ

In the case of `Clc1ccc(CCC(Cn2ccnc2)Sc2c(Cl)cccc2Cl)cc1` (stereo not drawn), the Potency entry in assay [1], in assay [2], in [3], in assay [4], in assay [5] and in assay [6] was “inactive” throughout. In addition, the Potency result in assay [7], in assay [8] and in assay [13] was “inactive” throughout. Moreover, the figures for the Potency in assay [9], in assay [10] and in assay [11] were 2.98 µM (active), 29.8 µM (active) and 33.5 µM (active), respectively. Moreover, the compound was classed as inactive in [12].

For `BrCBr`, the Potency result in [1], in assay [2], in assay [14], in [4], in [6] and in assay [7] was “inactive” in each case. Moreover, the Potency entry in [8], in [9], in assay [15], in assay [16], in assay [17] and in assay [10] was “inactive” in each case. The Potency result in assay [11], in assay [18] and in assay [13] was “inactive” in each case. Besides, in assay [12], the compound was classed as inactive.

With `CC(=O)Nc1ccc2c(c1)Cc1ccccc1-2`, the Potency result in assay [1], in [2], in [14], in assay [5], in [6] and in assay [7] was “inactive” in each case. For the same compound, the Potency entry in assay [8], in [9], in assay [17], in [10], in assay [11] and in [13] was “inactive” each time. Further, the Potency in assay [18] was 8.77 µM (active). Also, in assay [12], the outcome was inactive.

As to `Clc1ccc(-c2ccc(Cl)c(Cl)c2Cl)c(Cl)c1Cl`, the Potency entry in assay [1], in [2], in assay [14], in assay [4], in assay [5] and in assay [6] was “inactive” throughout. The Potency result in assay [7], in assay [8], in assay [17], in assay [11] and in assay [18] was “inactive” each time. Besides, the Potency in assay [10] and in assay [13] was 58.2 µM (active) throughout. In addition, the outcome in assay [12] was inactive.

With `C[C@]12CC[C@H]3[C@@H](CCC4=CC(=O)CC[C@@]43C)[C@@H]1CC[C@@H]2O`, the Potency result in assay [1], in assay [2], in [14], in [4], in assay [5] and in assay [6] was “inactive” in each case. Moreover, the Potency result in [7], in assay [8], in [17], in [11], in assay [18] and in [13] was “inactive” throughout. Also, the Potency in assay [15] was 5.41 µM (active). In addition, the call in assay [12] was inactive.

In the case of `O=[N+]([O-])c1cc(C(F)(F)F)c(Cl)c([N+](=O)[O-])c1Cl`, the Potency in assay [1] is 61.1 µM (active); in assay [2] it was 27.3 µM (active); in assay [14] it was 61.1 µM (active); in assay [6], 13.7 µM (active); in assay [7] it was 21.7 µM (active); in assay [9] it was 4.86 µM (active). Besides, the Potency in assay [17] was 27.3 µM (active); in assay [10], 27.3 µM (active); in assay [11], 30.6 µM (active); in assay [13], 61.1 µM (active). For the same compound, the Potency result in [4] and in [18] was “inactive” in each case. The compound was called inactive in [12].

Turning to `OC(c1ccc(Cl)cc1)(c1ccc(Cl)cc1)C(Cl)(Cl)Cl`, the Potency entry in assay [1], in assay [2], in [14], in assay [4], in [7] and in assay [8] was “inactive” each time. Moreover, the Potency result in assay [9], in assay [15], in assay [16], in [10], in assay [11] and in [18] was “inactive” each time. Moreover, in assay [12], the compound was called inactive. In [13], the Potency was 68.6 µM (active).
